# Screening data deposited in PubChem BioAssay by several laboratories.
# Rows were chosen to be rich in hits. Some 2.2% of all compounds tested hit in one or more screens of this group.
# HDAC3 inhib: inhibitors of human histone deacetylase 3; recombinant HDAC3, fluorogenic peptide/trypsin coupled, fluorescence; inhibition, % at 8.3 µM; hit rate 0.15% among 320,000; in the data active = inhibition above about 26%, passing the limit was not always enough
# PvdQ inh: P. aeruginosa PvdQ acylase inhibition; purified PvdQ acylase, fluorescence plate reader; inhibition, % at 10 µM; hit rate 0.063% among 340,000; in the data active = inhibition above about 30%, passing the limit was not always enough;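 also: 0% = vehicle neutral wells and 100% = reference inhibitor wells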
# SUMO Mot1 rescue: inhibitors of SUMOylation pathway: yeast Mot1-301 growth rescue | AID 2716 | S. cerevisiae Mot1-301 growth rescue, ATP luminescence, 38.5C; percent above DMSO median, 100 means doubled | hit rate 1% among 320,000 | growth rescue, % at 18.8 µM;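 active = every valid replicate shows activation above 250% relative to neutral control wells; inactive = the rest, any valid replicate at or below 250%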;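 also: OY570 slx delta 5 strain wells were the positive control but not used for scaling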
# pCIP destab: p/CIP protein destabilization | Q05BA5 | F442A p/CIP-EGFP cells, EGFP fluorescence, 16 h | decrease of EGFP signal, % at 10 µM | hit rate 0.01% among 290,000 | AID 1984;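 active = EGFP signal decrease of at least 30% at 10 µM or well 3 SD below plate mean, unless failing retest; inactive = the rest, including hits failing retest or dose response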
# GASC-1 inh: inhibitors of human GASC-1 (JMJD2C) demethylase. AID 2099. Q9H3R0. GST-JMJD2C(1-420) H3K9me3 demethylation, DELFIA europium. inhibition, % at 2.35 µM. hit rate 0.069% among 330,000;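 active = more than half of a compound's replicate wells show inhibition beyond 50%, single wells judged on their own value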;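 also: signal counts dimethyl H3K9 product captured on neutravidin plate; 0% = median of DMSO wells and 100% = 0.3 times that DMSO median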
# PHOSPHO1 inh: inhibitors of human PHOSPHO1 phosphatase | Q8TCT1 | recombinant PHOSPHO1, absorbance phosphatase assay | inhibition, % at 13.3 µM | hit rate 1.1% among 290,000 | AID 1565; in the data active = inhibition above about 60%
# Target sequence (Q8TCT1 whole entry, looked up): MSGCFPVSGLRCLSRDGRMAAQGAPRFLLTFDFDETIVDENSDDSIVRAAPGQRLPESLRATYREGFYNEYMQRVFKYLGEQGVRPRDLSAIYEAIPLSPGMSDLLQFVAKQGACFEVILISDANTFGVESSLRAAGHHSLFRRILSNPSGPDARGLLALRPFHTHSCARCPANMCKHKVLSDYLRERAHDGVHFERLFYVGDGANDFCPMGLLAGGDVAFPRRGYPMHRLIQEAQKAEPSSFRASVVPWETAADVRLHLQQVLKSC
# * hit, by the source's call; . = no result given.
SMILES,HDAC3 inhib,PvdQ inh,SUMO Mot1 rescue,pCIP destab,GASC-1 inh,PHOSPHO1 inh
COc1ccc2c(c1OC)C(=O)O[C@@H]2[C@H]1c2c(cc3c(c2OC)OCO3)CCN1C,-5,-14,750*,2,5,-19
CC1CC(C)CN(CC(C)(C)NS(=O)(=O)c2ccc(Cl)cc2)C1 (centres undefined),-6,-3,276*,-9,6,6
COc1ccc(OCc2nn3c(Cn4cnc5ccccc54)nnc3s2)cc1,1,7,-8,-11,-2,81*
COc1ccc(C2NN=C(c3ccc(C)cc3)S2)cc1 (centres undefined),-2,-10,-18,-2,2,22
COc1ccc(C(=O)COC(=O)Cn2nnc3ccccc32)cc1Br,13,-11,-11,-11,3,24
O=C(O)C1C2CCC(O2)C1C(=O)Nc1ccc(Cl)cc1F (centres undefined),1,-9,633*,-26,14,34
CC(C)C[C@H](NC(=O)C1CC(=O)N(c2ccc3c(c2)OCO3)C1)C(=O)NC1CCCC1 (some centres undefined),-1,-10,21,-12,96,70*
C=CC[C@@H](CC(=O)N(CCO)Cc1ccccc1)C(=O)N[C@H](COC(=O)[C@@H](CC=C)Cc1ccc(F)cc1)Cc1c[nH]c2ccccc12,8,8,-10,.,8,.
Cc1ccc(COc2ccsc2-c2n[nH]c(=S)n2C)cc1,-3,-2,-5,0,-6,107*
Cc1cc(C)c2c(c1)NC(C(=O)O)C1CC=CC21 (centres undefined),3,9,6,-3,-40,45
O=C(c1ccc(F)cc1)C1CCN(S(=O)(=O)c2ccccc2)CC1,5,-13,-2,1,1,12
COc1ccccc1/C=C/C(=O)NC(=S)Nc1ccccn1,5,-2,-19,-25,-8,14
O=C(Nc1ccccc1)N1CCC(c2ccccc2)C1 (centres undefined),3,14,22,-7,7,16
CCC(CC)C1=NN2C(=N)/C(=C/c3ccc(OC(=O)c4ccco4)cc3)C(=O)N=C2S1,32*,0,3,-27,-7,20
c1ccc(OCc2nn3c(Cn4nnc5ccccc54)nnc3s2)cc1,4,4,0,18,4,83*
CC(C)(C)NCC(O)COc1ccccc1C1CCCC1 (centres undefined),1,-6,-10,.,.,.
FC(F)(F)c1cccc(CNC(=S)Nc2ccccc2)c1,6,13,61,-6,12,62*
COc1ccc(-c2nc(SCC(=O)Nc3cccc(S(N)(=O)=O)c3)n[nH]2)cc1,.,-7,.,.,.,.
CCOc1ccc(N(C(C)C(=O)N2CCCCCC2)S(C)(=O)=O)cc1 (centres undefined),4,-4,1,-6,5,45
CCOC(=O)[C@@H]1CSCCS(=O)(=O)N1,.,-7,.,.,.,.
FC(F)(F)c1ccccc1-n1ccnc1,-13,-4,12,.,.,.
O=c1c2c3c(sc2ncn1/N=C/c1ccc([N+](=O)[O-])o1)CCCC3,0,-12,290*,-30,5,42
CC1CCCC(C)N1c1nnc(NC(=O)Cn2c(=O)oc3ccccc32)s1 (centres undefined),10,-3,3,-14,3,62*
Cc1ccc(C(=O)OC(C)CN2CCN(C)CC2)cc1 (centres undefined),1,3,-19,-8,18,-21
O=C(Cc1ccc(Cl)cc1)OCc1nnc(-c2ccccc2)o1,3,9,20,-3,-2,60*
SMILES,HDAC3 inhib,PvdQ inh,SUMO Mot1 rescue,pCIP destab,GASC-1 inh,PHOSPHO1 inh
CNC(=O)c1ccccc1-c1cn(C)c2ccccc2c1=O,0,-7,9,-1,6,49
O=C(CSC1=NS(=O)(=O)c2ccccc2N1)NCCc1ccccc1,2,-11,-4,.,2,.
c1ccc(C(Cc2nc(-c3cccnc3)no2)c2ccccc2)cc1,0,8,16,6,-2,-7
COC(=O)CCCC(=O)N1CCCC(N(C)CCc2ccccc2)C1 (centres undefined),1,4,-11,6,-1,19
O=[N+]([O-])/C(C(Cl)=C(Cl)Cl)=C(\Nc1ccc(F)cc1)n1cncn1,4,.,35,-2,6,93*
O=C1c2cccc(NCCCNCCO)c2C(=O)c2cccc(NCCCNCCO)c21,.,-18,.,.,.,.
Cc1nn(C)c(C)c1C1C(C#N)=C(N)OC2=C1C(=O)CCC2 (centres undefined),.,-14,311*,-4,0,2
O=c1oc2ccccc2c2c1ccc1ccccc12,.,-15,.,.,.,.
Cc1cc(Cl)ccc1OC(C)C(=O)NCCCn1ccnc1 (centres undefined),-4,-17,-10,0,-1,-26
Cc1ccc(OCc2nnc(SCc3nc4ccccc4[nH]3)n2Cc2ccco2)cc1,-3,-17,139,-5,-3,84*
Cc1ccc(S(=O)(=O)ON2C(=O)c3ccccc3C2=O)c(C)c1,59*,-14,21,9,6,-1
CCOC(=O)c1sc(N)c(C#N)c1CSc1nnc(C2CCCCC2)n1N,7,-14,-11,2,-8,88*
O=C(CSc1nc2ccccc2n1CC(=O)N1CCCCC1)N1CCCCC1,-3,-10,-8,-11,-7,15
S=c1[nH]nc(COc2ccc(Cl)cc2)o1,1,-6,-9,4,-12,103*
N#Cc1cc2c([nH]c1=S)CCCCCC2,13,5,-16,0,7,93*
C=CCn1c(-c2cccc(OC)c2OC)n[nH]c1=S,1,-13,31,-19,-3,-86
O=C(COC(=O)/C=C/c1ccc(S(=O)(=O)N2CCOCC2)cc1)NCc1ccc(F)cc1,1,0,307*,-2,-12,48
COc1ccc(CCNC(=O)CCSCc2ccccc2F)cc1OC,3,-15,263*,-7,-5,30
CCc1nnc(NC(=O)c2ccc3nc(CC)c(CC)nc3c2)s1,0,10,176,16,-3,16
Cc1cc(N2C(=O)C(=O)/C(=C(/O)c3ccc(F)cc3)C2c2cccc(Br)c2)no1 (centres undefined),7,-11,.,-4,56*,11
CCc1cc2ccc(C)cc2nc1SCC(=O)c1ccc(NC(C)=O)cc1,68*,-12,4,-18,3,28
O=C(COc1coc(CN2CCN(c3ccc(F)cc3)CC2)cc1=O)NC1CCCC1,4,0,297*,.,-11,.
CCN1/C(=C\C(C)=O)Sc2ccc(OC)cc21,-3,8,-8,3,0,61*
